Shown is part of a subset that was picked to be rich in hits.
Pf Dd2 inh – inhibitors of Plasmodium falciparum Dd2 growth. Potency, µM (series often up to 28.9 µM), usual class: inhibitors. P. falciparum Dd2 growth, SYBR Green, 72 h. 120,000 compounds, 4.3% hits; active means well fitted inhibition curve with a large enough effect; further: nearly all actives have a fitted effect of over 65% in size
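Readout: SYBR Green fluorescence, 485 nm excitation, 535 nm emission, after ~16 h lysis at 37C. Before that, Dd2-infected red cells (2.5% hematocrit) grew 72 h with compound, 29 uM top final concentration.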
Of the large screens only hits and unclear results are named; the others gave an inactive call; ! = not active in a repeat.

O=C(NC1CCCCC1)c1ccc2c(c1)N(Cc1cccc(F)c1)C(=O)c1ccccc1S2	none
Cc1ccsc1C(=O)N1CCC(c2nc(-c3ccccc3)no2)C1 (stereo not drawn)	none
O=C(C1CCCCC1)N1CCCC2(CC(c3ccccn3)=NO2)C1 (stereo not drawn)	none
Cc1cc(C(F)(F)F)nc(CNc2cc(C3CC(O)C3)nc(N)n2)n1 (stereo not drawn)	none
CCCn1cnc2c1CN(S(=O)(=O)c1cccc(C(F)(F)F)c1)[C@H](C(=O)OC)C2	none
COc1ccccc1NC(=O)c1c(NC(=O)c2ccccc2F)sc2c1CCC2	none
Cc1ccoc1C(=O)N[C@@H]1CN(c2ncccn2)C[C@H]1CO	none
CCc1ccc(NC(=O)N2CCN(C)C3(CCC(=O)N(C)CC3)C2)cc1 (stereo not drawn)	none
COc1ccc(-c2nn(-c3ccccc3C)cc2CN(C)Cc2cn(C)nc2C)cc1F	none
Cc1ccccc1-n1nc(-c2c(C)nc3scc(CC(=O)NCC(C)C)n3c2=O)cc1C	none
CCNC(=O)CCc1c(C)nn(-c2cccc(C)c2)c1Oc1ccccc1C	none
CC(=O)N1CCC2(CC1)CC(c1ccccc1)=NO2	none
Cc1cnc(CCNC(=O)c2n[nH]c3ccccc23)n1C1CCCC1	Pf Dd2 inh 3.16µM
Cc1cc2cccc(C(=O)N3CCc4nc(-c5cn[nH]c5)[nH]c4C3)c2o1	none
N#Cc1ccc(C(=O)NC2CCN(C(=O)N3CC4CC(C3)[C@H]3CCCC(=O)N3C4)CC2)cc1 (stereo partly drawn)	none
COc1c(F)cc(CNCC2(O)CCCNC2)cc1F (stereo not drawn)	none
COc1ccc2c(c1)-c1nc(NC(=O)c3ccc(C)cc3)sc1CC2	Pf Dd2 inh 11µM
Oc1ccc(Cl)cc1Nc1nc2ccccc2n2cnnc12	none
CNc1cccnc1OC1CCN(S(=O)(=O)Cc2ccccc2)C1 (stereo not drawn)	none
O=C(Nc1sc2c(c1C(=O)Nc1ccccc1)CCC2)c1ccc(Br)cc1	none
O=C1CCN(C(=O)CCc2ccccc2)CCCCCCN1	none
Cn1c(=O)c2cc(C(=O)NCCCN3CCN(c4ccccc4F)CC3)sc2c2ccccc21	none
CCNC(=O)c1cccnc1OC1CCN(C(=O)c2ccnn2C)C1 (stereo not drawn)	none
COc1ccc(CC(=O)NC2CCN(c3cc(-c4ccc(Cl)cc4)[nH]n3)C2)cc1OC (stereo not drawn)	Pf Dd2 inh 7.94µM
COc1ccc(N2CCN(C(=O)CSc3nc4ccccc4nc3Cc3ccc(Cl)cc3)CC2)cc1	none
CC(C)(C)C(=O)N1CCC(OC2CCN(Cc3ccccc3)CC2)CC1	none
OCCC1CN(c2cc(C(F)(F)F)ccn2)CCN1CC1CCCCC1 (stereo not drawn)	Pf Dd2 inh 13µM
CCn1ncc(CN2CC[C@H](CNC(=O)COC)[C@H](N(C)C)C2)c1C	none
Cc1nc2c(c(-c3ccc(O)cc3)n1)CN(Cc1cncs1)CC2	none
O=C(c1ccccn1)N1CCC(n2c(=O)[nH]c3ccccc32)CC1	none
O=C(Cn1c(-c2cccs2)cc2cc(F)ccc21)NCCCN1CCN(c2ccc(F)cc2)CC1	Pf Dd2 inh 6.31µM
COCCOC1CCOC2(CCN(C(=O)COc3ccccc3)CC2)C1 (stereo not drawn)	Pf Dd2 inh 11µM
CSc1ccc(CNC(=O)C2CCN(c3cc(C(F)(F)F)ncn3)CC2)cc1	none
CCN1c2cc(C(N)=O)ccc2C(=O)N2CCCCCC21 (stereo not drawn)	none
CN(C)Cc1cc(CC2(NCc3ccc4c(c3)OCO4)COC2)no1	none
O=C(c1nc(-c2cccc(C(F)(F)F)c2)c2cnccn12)N1CCOCC1	none
Cc1ccc(NC(=O)N2CCC(CCNC(=O)c3cccc(F)c3)CC2)cc1F	Pf Dd2 inh 12.6µM
CCOc1ccc(-c2cn3c(n2)sc2cc(C(=O)NCCc4ccc(OC)cc4OC)ccc23)cc1	Pf Dd2 inh 5.6µM
COc1ccc(/C=C/C(=O)Nc2nc3n(n2)C(c2ccccc2)C=C(c2ccc(Cl)cc2)N3)cc1 (stereo not drawn)	Pf Dd2 inh 5.01µM
CCC(=O)N(C1CCOCC1)C1CCN(Cc2ccc(C)o2)CC1	none
COCCC(=O)NCCC1CCN(C(=O)Nc2cc(F)ccc2F)CC1	none
COc1ccc(NC(=O)c2sc3nc(C(F)(F)F)cc(C)c3c2N)cc1OC	none
C[C@@]1(O)CCN(Cc2ccc3c4c(cccc24)C(=O)OC3)C[C@@H]1O	none
Cc1ccc(-c2cn[nH]c2C2CCCN(C(=O)CN3CCOCC3)C2)cc1 (stereo not drawn)	none
O=C(c1ccsc1)N1CCC2(CC1)NC(=O)N(Cc1ccc(Cl)cc1)C2=O	none
CC(NC(=O)Cn1c(=O)oc2cc(S(=O)(=O)N3CCCCCC3)ccc21)c1ccccc1 (stereo not drawn)	none
CC(C)NC(=O)Nc1ccc([C@H]2OCC(=O)N(CCN)[C@@H]2CO)cc1	none
Cc1cc(Cl)cc(Cl)c1CNCC1(O)CCCNC1 (stereo not drawn)	Pf Dd2 inh 7.9µM
N#Cc1ccc(S(=O)(=O)N2CCCOCCNC(=O)[C@@H]3CCC[C@@H]32)cc1	none
COc1ccccc1C(=O)Nc1ccc(-c2nc3cc(C)cc(C)c3o2)cc1	none
COc1ccc(-c2ccccc2NC(=O)C2CCCN(Cc3c(O)cccc3OC)C2)cc1 (stereo not drawn)	Pf Dd2 inh 1.8µM
COC(=O)c1ccc2nc(C[C@@H]3C[C@@H](C(C)C)[C@H](CNCc4ccc(OC)cc4O)C=C3C)[nH]c2c1	none
COc1cc(OC(F)(F)F)ccc1C(=O)NCc1nnc2n1C(C(=O)O)CC2 (stereo not drawn)	none
O=Cc1ccccc1-c1ccccn1	none
CC(C)CNC(=O)N1CCC2(CC1)CC(N(C(=O)c1ccccc1)C1CC1)CCO2 (stereo not drawn)	none
O=c1[nH]ccn1C1CCN(Cc2ccc(C(F)(F)F)cc2)CC1	none
Cc1cc(CN2CC(Oc3ccc(F)cc3F)C2)no1	none
C[S+](=O)([O-])c1ccc(-c2nc(C(=O)N3CCOCC3)n3ccncc23)cc1	Pf Dd2 inh 7.9µM
C[S+](=O)([O-])N1C[C@H](C(=O)Nc2ccccc2)C[C@@H]1c1ccc(F)cc1	none
CCOC(=O)C1=CN(CC(=O)Nc2cccc(Cl)c2)S(=O)(=O)N=C1C	none
COCC(=O)N1CCc2nc(C)nc(NCc3cc(C)nn3C)c2CC1	none
CN(CC1Cc2ccccc2CN1C)C(=O)c1cnc2nc[nH]n2c1=O (stereo not drawn)	none
Cc1oc(C(O)c2ccccc2)nc1C(=O)Nc1ccncc1 (stereo not drawn)	none
O=C(NCCC1=CCCN(CCCn2cccc2)C1)c1ccco1	none
CC(=O)N1CCC(C(=O)N2CCC(N3CC(OCC4CC4)C34CCOCC4)CC2)CC1 (stereo not drawn)	none
CN(C)CCN1CC2(CCCN(C(=O)CN(C)c3ccccc3)C2)CCC1=O (stereo not drawn)	none
CCOC(=O)c1ccc(NC(=O)c2c(NCc3sccc3C)sc3c2CCCCC3)cc1	Pf Dd2 inh 10µM
CC1CCC2(CC1)NC(=O)N(CC(=O)NCCCc1ccccc1)C2=O (stereo not drawn)	none
COc1ccc(C(=O)N[C@@H]2CCC[C@@H]2C(=O)N2CCCCC2)cc1	none
CC(C)c1noc(-c2cn(C3CCN(C(=O)c4cccc(OC(F)(F)F)c4)C3)nn2)n1 (stereo not drawn)	none
Cc1ccccc1CNC(=O)c1ccc(CSc2nc3cccnc3n2Cc2ccccc2)cc1	none
COc1ccc(N2CC(c3noc(-c4ccc(C(C)(C)C)cc4)n3)CC2=O)cc1OC (stereo not drawn)	none
COc1ccc(OC)c(NC(=O)CSc2ccc(-c3sc(C)nc3C)nn2)c1	none
CCOc1ccccc1CN1CCC2(CCN([S+](=O)([O-])c3ccc(C)cc3)CC2)Oc2ccccc21	Pf Dd2 inh 3.98µM

Source: PubChem BioAssay
